TEAD-YAP block – TEAD-YAP interaction inhibition | HEK-TIYL cells, TEAD-Gal4/YAP UAS-luciferase luminescence | inhibition, % at 9.12 µM | actives 1.4% (n = 640,000) | AID 1259422; in the data active means inhibition above about 32%
FBW7 act – human FBW7 E3 ligase activation, primary screen; normalized activity (activation), % at 26.1 µM; actives 0.13% (n = 650,000); AlphaScreen FBW7–phospho-cyclin E peptide binding, activator screen; Q969H0; in the data active means normalized activity above about 1.9%;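 further: purified mutant Fbw7 with reduced substrate affinity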
MITF inh – human MITF inhibition, primary screen | O75030 | AlphaScreen MITF homodimerization, bead proximity signal | inhibition, % at 2.6 µM | actives 0.91% (n = 650,000) | AID 1259374; in the data active means inhibition above about 50%
GPR151 ag – human GPR151 activation; PathHunter beta-arrestin GPR151 cells, luminescence; activation, % at 11.2 µM; AID 1508602; Q8TDV0; actives 1% (n = 650,000); in the data active means activation above about 4.9%
Target sequence (Q8TDV0 whole entry, looked up): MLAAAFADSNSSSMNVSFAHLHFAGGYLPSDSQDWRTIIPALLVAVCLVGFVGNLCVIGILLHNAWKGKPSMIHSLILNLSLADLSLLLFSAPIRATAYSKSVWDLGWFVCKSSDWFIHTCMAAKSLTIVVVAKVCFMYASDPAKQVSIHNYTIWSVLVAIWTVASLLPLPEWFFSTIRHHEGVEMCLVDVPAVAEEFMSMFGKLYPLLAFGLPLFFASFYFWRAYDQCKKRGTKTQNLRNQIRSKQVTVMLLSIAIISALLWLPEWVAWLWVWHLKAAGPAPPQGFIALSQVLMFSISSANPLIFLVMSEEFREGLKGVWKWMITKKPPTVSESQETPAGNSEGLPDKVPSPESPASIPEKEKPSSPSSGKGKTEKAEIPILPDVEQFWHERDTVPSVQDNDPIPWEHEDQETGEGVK
GPR151 conf act – human GPR151 activation, confirmation screen. 6,700 tested, under 10 active. GPR151 PathHunter beta-arrestin cells, luminescence, 90 min; % of EA-reagent control over plate median. shares compounds with GPR151 ag. activation, % at 11.2 µM;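 active means mean percent activation across replicates above the confirmation screen cutoff of 4.91%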
GPR119 ag – counter-screen for GPR151 activators: effect on human GPR119; shares compounds with GPR151 ag; GPR119 PathHunter beta-arrestin cells, luminescence, 90 min; 0 = compound-well median, 100 = enzyme-acceptor control; activation, % at 11.2 µM; actives 0.3% (n = 6,700); AID 1508611;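 active means mean percent activation in the counterscreen above 29.09%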;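 further: counterscreen on off-target GPR119 to flag nonselective hits from the GPR151 activator screen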
A number is an active result; ! = not confirmed by another sample. In the library only some 3.4% were active in any assay of this set; here they are far more common.

How did CSc1cccc(CN2CCN(Cc3ccccc3F)C(CCO)C2)c1 (stereo unspecified) do in these assays?
TEAD-YAP block: inactive; FBW7 act: inactive; MITF inh: inactive; GPR151 ag: 12.8; GPR151 conf act: inactive; GPR119 ag: inactive

Results for Cc1cccc(C(=O)Nc2ccc3nc(N4CCCCC4)cc(C)c3c2)c1 ?
TEAD-YAP block: inactive; FBW7 act: inactive; MITF inh: inactive; GPR151 ag: 5.8; GPR151 conf act: inactive; GPR119 ag: inactive

How did O=C(NC(=S)Nc1cccc(-c2nc3ccccc3o2)c1)c1ccc(C(=O)c2ccccc2)cc1 do in these assays?
TEAD-YAP block: inactive; FBW7 act: inactive; MITF inh: inactive; GPR151 ag: inactive

Results for Cc1cc(C)n(-c2cc(NCCNC(=O)COc3ccccc3)nc(C)n2)n1 ?
TEAD-YAP block: inactive; FBW7 act: inactive; MITF inh: inactive; GPR151 ag: inactive

What do the screens show for `CCn1c(SCC(N)=O)nc2ccc(Br)cc2c1=O`?
TEAD-YAP block: inactive; FBW7 act: inactive; MITF inh: inactive; GPR151 ag: 5.4; GPR151 conf act: inactive; GPR119 ag: inactive

What do the screens show for `CCCCc1ccc(NC(=O)c2ccccc2)cc1`?
TEAD-YAP block: inactive; FBW7 act: inactive; MITF inh: inactive; GPR151 ag: inactive

Results for N#CCSc1nc(-c2cccs2)cc(C(F)(F)F)c1C#N ?
TEAD-YAP block: inactive; FBW7 act: inactive; MITF inh: inactive; GPR151 ag: inactive

What do the screens show for `Cc1ccc(OCCOc2ccc(/C=C3/C(=N)N4C(c5ccccc5)=CSC4=NC3=O)cc2)c(C)c1`?
TEAD-YAP block: inactive; FBW7 act: inactive; MITF inh: inactive; GPR151 ag: inactive

Results for CN1CCCN(C(=O)C2CC23CCN(Cc2nc(-c4ccccc4)cs2)CC3)CC1 (stereo unspecified) ?
TEAD-YAP block: inactive; FBW7 act: inactive; MITF inh: inactive; GPR151 ag: inactive

How did COc1cccc(CN2CCN(Cc3cn(C)nc3C)CC2CCO)c1 (stereo unspecified) do in these assays?
TEAD-YAP block: inactive; FBW7 act: inactive; MITF inh: inactive; GPR151 ag: 5.8; GPR151 conf act: inactive; GPR119 ag: inactive

What do the screens show for `O=C(c1c(F)cccc1F)N1CCN(S(=O)(=O)c2ccc(Br)cc2)CC1`?
TEAD-YAP block: inactive; FBW7 act: inactive; MITF inh: inactive; GPR151 ag: 6.1; GPR151 conf act: inactive; GPR119 ag: inactive

What do the screens show for `CCC(C)CC(=O)Nc1nc2c(s1)C(=O)CC(C(=O)N(C)C(C)C)C2` (stereo unspecified)?
TEAD-YAP block: inactive; FBW7 act: inactive; MITF inh: inactive; GPR151 ag: 7.1; GPR151 conf act: inactive; GPR119 ag: inactive

Results for Cc1cc(Nc2nccc(-c3cc(C#N)cc(N4CCOCC4)c3)n2)ccc1N1CCOCC1 ?
TEAD-YAP block: inactive; FBW7 act: inactive; MITF inh: inactive; GPR151 ag: inactive

What do the screens show for `O=C(CCn1c(=S)[nH]c2cc3c(cc2c1=O)OCO3)NCc1cccc(Cl)c1`?
TEAD-YAP block: inactive; FBW7 act: inactive; MITF inh: inactive; GPR151 ag: inactive

How did O=C(N1CCOCC1)N1CCN(Cc2ccc3c(c2)OCO3)CC1 do in these assays?
TEAD-YAP block: inactive; FBW7 act: inactive; MITF inh: inactive; GPR151 ag: 6.1; GPR151 conf act: inactive; GPR119 ag: inactive

How did CC(=O)N(C(C)=O)c1ccc(-c2cnc(-c3ccc(N(C(C)=O)C(C)=O)cc3)nc2)cc1 do in these assays?
TEAD-YAP block: inactive; FBW7 act: inactive; MITF inh: inactive; GPR151 ag: inactive

How did CCCCn1c(SCC(=O)c2ccc(O)c(O)c2)nc2cc(S(N)(=O)=O)ccc21 do in these assays?
TEAD-YAP block: inactive; FBW7 act: inactive; MITF inh: inactive; GPR151 ag: inactive

What do the screens show for `Cc1nc(NC(=O)/C=C/c2ccccc2)sc1C(=O)Nc1cccnc1`?
TEAD-YAP block: inactive; FBW7 act: inactive; MITF inh: inactive; GPR151 ag: 9.1; GPR151 conf act: inactive; GPR119 ag: inactive

Results for Cc1ncn(-c2ccc(Nc3ncc4cccc(C)c4n3)cc2)n1 ?
TEAD-YAP block: inactive; FBW7 act: inactive; MITF inh: inactive; GPR151 ag: inactive

What do the screens show for `Cc1ccc(S(=O)(=O)N2CCOCCOCCOCCN(S(=O)(=O)c3ccc(C)cc3)CCOCC2)cc1`?
TEAD-YAP block: inactive; FBW7 act: inactive; MITF inh: inactive; GPR151 ag: inactive

How did CC1(C)NC(=O)N(c2ccc([N+](=O)[O-])c(C(F)(F)F)c2)C1=O do in these assays?
TEAD-YAP block: inactive; FBW7 act: inactive; MITF inh: inactive; GPR151 ag: 5.5!; GPR151 conf act: inactive; GPR119 ag: inactive
